# The list is not random: actives were taken first. Their share in the collection is about 2.9%.
# MEKK3 PB1 HTS = modulators of MEKK3-MEK5 PB1 binding, primary screen, biochemical, wildtype MEKK3, multiplex bead flow cytometry, Alexa488-MEK5. 1.4% of 290,000 active. bead-based flow cytometry, Alexa488-MEK5 binding to MEKK3; actives lie on both sides; 0 = blocked by unlabeled MEK5, 100 = vehicle. Mitogen-activated protein kinase kinase kinase 3 (Homo sapiens), Q99759. binding response (% of control), % at 10 µM;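 active = binding response more than 3 SD above or below the average of its plate-row segment, actives on both sides; inconclusive = wells at one plate position flagged as instrument error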;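 note: Alexa488 bead fluorescence after subtracting the streptavidin-only scavenger bead signal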
# dFosB act = activators of delta FosB homodimer, primary screen, biochemical, fluorescence polarization, TAMRA-CDK5 oligo, single point; Protein FosB (Mus musculus), P13346; purified delta FosB; percent of positive-control signal above neutral wells; activation, % at 25 µM; 0.99% of 340,000 active; AID 493131, 2011;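 active = mean activation above about 17%, with every replicate also reaching it, limit read from the data, passing the limit was not always enough; inconclusive = only one of the two conditions met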
# Target sequence (P13346 whole entry, looked up): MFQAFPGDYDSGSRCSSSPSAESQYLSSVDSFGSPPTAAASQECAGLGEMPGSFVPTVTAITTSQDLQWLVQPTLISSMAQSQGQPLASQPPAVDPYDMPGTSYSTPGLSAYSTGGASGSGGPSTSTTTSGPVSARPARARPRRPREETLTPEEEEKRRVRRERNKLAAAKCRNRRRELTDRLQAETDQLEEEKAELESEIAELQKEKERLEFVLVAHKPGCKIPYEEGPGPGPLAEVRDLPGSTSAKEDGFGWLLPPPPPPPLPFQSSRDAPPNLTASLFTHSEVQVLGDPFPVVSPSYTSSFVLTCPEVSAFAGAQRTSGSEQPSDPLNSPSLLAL
# DNA FID counter = compounds displacing fluorescent DNA intercalator, primary screen, artefact control for HCV NS3 helicase inhibitor project, biochemical, FID fluorescence; 0.17% of 290,000 active; DNA fluorescent intercalator displacement; inhibition, % at 7.9 µM; in the data active = inhibition above about 37%;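 note: 0% = vehicle and 100% = reference compound; higher means more ethidium bromide displaced from hairpin DNA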
# MEKK2 mut-MEK5 = MEK5 binding signal on mutant MEKK2 PB1, primary screen, biochemical, multiplex bead flow cytometry, Alexa488-MEK5; Alexa488-MEK5 binding to MEKK2 mutant; percent response, % at 10 µM; 0.35% of 290,000 active; in the data active = percent response above about 24%, passing the limit was not always enough
# MEKK2 WT-MEK5 = modulators of MEK5 binding to wildtype MEKK2, primary screen, biochemical, multiplex bead flow cytometry, Alexa488-MEK5 | Mitogen-activated protein kinase kinase kinase 2 (Homo sapiens), Q9Y2U5 | Alexa488-MEK5 binding to MEKK2 WT; actives lie on both sides | 1.1% of 290,000 active | binding response (% of control), % at 10 µM; in the data active = binding response below about 67% or above about 130%; inconclusive = no clear call, values can overlap the other calls; inactive = in between
# MEKK2wt confirm = modulators of MEK5 binding to wildtype MEKK2, confirmation, biochemical, single concentration, multiplex bead flow cytometry; Alexa488-MEK5 binding to MEKK2 WT; actives lie on both sides; shares compounds with MEKK3 PB1 HTS; 2.4% of 5,900 active; binding response (% of control), % at 10 µM; in the data active = binding response below about 16% or above about 210%; inactive = in between
# MEKK2mut-MEK5 = mutant MEKK2 PB1-MEK5 binding signal retest – biochemical, single concentration, multiplex bead flow cytometry, confirmation. AID 1893, 2009. shares compounds with MEKK3 PB1 HTS. percent response, % at 10 µM. Alexa488-MEK5 binding to MEKK2 mutant. 2% of 5,900 active; in the data active = percent response mostly above about 71%, no sharp cut-off; inactive = mostly below about 38%;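 note: higher means compound restores mutant binding toward wildtype level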
# MEKK3 confirm = MEKK3 wild-type PB1 binding to MEK5, inhibitors, confirmation, biochemical, bead multiplex flow cytometry, single concentration, wildtype; shares compounds with MEKK3 PB1 HTS; 1.8% of 5,900 active; Alexa488-MEK5 binding to MEKK3; hits give low values; AID 1894, 2009; binding response (% of control), % at 10 µM;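 active = binding response below 72% of control, or above a set upper limit, though filed actives all read lower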;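 note: 100% = DMSO only wells and 0% = binding blocked by excess unlabeled MEK5; lower values mean stronger disruption of MEK5 binding to MEKK3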
# An asterisk follows results filed as active; ? = inconclusive; / = no result shown; [ ] = dose if it differs, or a comment.
SMILES,MEKK3 PB1 HTS,dFosB act,DNA FID counter,MEKK2 mut-MEK5,MEKK2 WT-MEK5,MEKK2wt confirm,MEKK2mut-MEK5,MEKK3 confirm
CCc1nc2ccccc2n1CC(O)COCC1CC=CCC1 (configuration not stated),101,-13,-14,1,105,/,/,/
CCOC(=O)c1c(S(=O)(=O)NCc2ccco2)c(C)n(C)c1C,105,-5,-16,0,103,/,/,/
CC(=O)N1CCN2C(=O)C1CCCC(=O)c1cc(C)ccc12 (configuration not stated),48*[inhibitor],2,1,5,64,103,0,99
COC(=O)c1ccc2c(=O)n(-c3ccccc3)c(SCN3C(=O)c4ccccc4C3=O)nc2c1,74*[inhibitor],9,2,1,98,104,4,105
O=C(NCCCN1CCOCC1)c1cc(Cl)ccc1[N+](=O)[O-],206*,-1,-4,2,114,99,2,100
CSc1nc2nc3c(cc2c(=O)n1-c1ccc(C)cc1)COC(C)(C)C3,129*,0,-24,29,116,100,-2,104
Cc1cccc(CN2CCN(C(c3ccccc3)c3ccc(Cl)cc3)CC2)c1 (configuration not stated),106,1,10,13,155*,150,23,103
CC(/C=C/c1ccccc1)=N/NC(=O)c1cccc(Br)c1,100,-18,-3,-1,99,/,/,/
COc1cc(SC)ccc1C(=O)N1CCCCCC1,125*,-5,-8,5,126,118,13,108
Cc1cc2c(cc1[N+](=O)[O-])NC(CNC(C)C)CC2 (configuration not stated),105,-8,12,2,111,/,/,/
COc1ccc(C(=O)CSc2nnc(CNc3ccc(C)cc3C)o2)cc1,113,-1,-1,4,107,/,/,/
Cc1cccc(NC(=S)N2CCN(c3ccc(F)cc3)CC2)c1,71,-2,1,-15,83,/,/,/
Cc1sc(NC(=O)CSc2nnc(C(C)C)n2C)c(C#N)c1C,106,-3,-11,3,104,/,/,/
CSc1n[nH]c(NCc2ccc(C)cc2)n1,99,-2,0,2,93,/,/,/
O=C(NCC(O)c1ccc([N+](=O)[O-])cc1)C1=COCCO1 (configuration not stated),/,0,/,/,/,/,/,/
CCOC(=O)N1CCN(c2c(N3CCN(c4ccccc4F)CC3)c(=O)c2=O)CC1,72*[inhibitor],-7,-31,-5,82,75,-23,70*
C/C(=N\Nc1nc2ccccc2s1)c1ccc(Br)s1,111,-2,11,26,138*,119,15,106
CCN1CCN(c2ccc(S(=O)(=O)N3CCCCC3)cc2NC(=O)c2sccc2C)CC1,/,-5,/,/,/,/,/,/
COC(=O)c1cccc(N(C(=O)c2cnccn2)C(C(=O)NC2CCCCC2)c2cn(C)nc2C)c1 (configuration not stated),46*[inhibitor],-2,-16,-28,58,105,2,98
CCn1cc(Br)c(C(=O)NCc2ccco2)n1,43*[inhibitor],-1,0,-25,65,101,-3,101
O=c1[nH]nc(CNc2ccc(OC(F)(F)F)cc2)c2ccccc12,39*[inhibitor],-7,-9,-17,50,100,-4,104
Cn1ncc2c(NNC(=O)c3ccccc3Cl)ncnc21,129*,3,-3,-1,100,100,2,104
Cc1ccc(Nc2nc(N)c3ccccc3n2)cc1Cl,110,28*,29,7,152*,138,33,106
CCOc1ccc(CCN2C(=S)N([C@@H](CC(C)C)CN3CCCC3CN3C(=S)NC[C@@H]3CC(C)C)C[C@@H]2Cc2ccccc2)cc1 (some centres not stated),/,4,/,/,/,/,/,/
CC(C)OC(=O)CSc1nc2ncccc2[nH]1,33*[inhibitor],-10,0,-14,45*[inhibitor],100,-2,102
SMILES,MEKK3 PB1 HTS,dFosB act,DNA FID counter,MEKK2 mut-MEK5,MEKK2 WT-MEK5,MEKK2wt confirm,MEKK2mut-MEK5,MEKK3 confirm
CCOCCCNC(=S)Nc1cc(C)cc(C)c1,141*,-6,-5,1,116,104,-2,106
CC(=O)Nc1c(-c2ccccc2)nc2ncccn12,104,-5,0,1,108,/,/,/
CCOCC(=O)N1CCN(c2ccccc2OC)CC1,103,0,-2,53*,123,100,-5,100
O=C(CSc1ccc2nnc(-c3ccccn3)n2n1)Nc1cccc(F)c1,100,-8,2,-4,96,/,/,/
CCc1ccc(OCC(=O)NC(=S)Nc2ccc(F)cc2)c(Br)c1,53*[inhibitor],-6,2,-13,57,98,-8,97
O=C(NC(Nc1ccc(F)cc1)(C(F)(F)F)C(F)(F)F)c1cccnc1,53*[inhibitor],-9,5,-1,93,106,6,104
CC(C)COCC1CC2(CC(C)C(=O)CC2=O)C(=O)O1 (configuration not stated),123*,0,-17,17,125,89,-10,85
CC(C)c1ccc(NC(=O)Nc2cc3sccc3n2C)cc1,101,-2,1,7,97,/,/,/
CCC1(c2ccc(F)cc2)NC(=O)N(CC(=O)N2CCN(C(=O)c3cccs3)CC2)C1=O (configuration not stated),/,-2,/,/,/,/,/,/
O=C(COc1ccccc1)NCC1(N2CCCCC2)CCCCC1,103,-2,6,31,147*,115,-2,101
N#Cc1ccc2ccn(CC(=O)NCc3ccco3)c2c1,114,2,-3,13,139*,102,-4,99

# Source: PubChem BioAssay
